In PubChem BioAssay (NCATS):
Records with an inconclusive call do not appear. Unmarked numbers belong to inactive results. Calls come from the whole dose curve; as a rule, active = well fitted curve in either direction with a large enough effect (not every such curve was filed as active); inconclusive = small, poorly fitted or top-dose-only effect, or another doubt; inactive = flat fitted curve, though single readings scatter.

Assay: Stat Signaling Pathway (AID 446);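 note: SIE-controlled beta-lactamase reporter measured as 460/530 nm FRET emission ratio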
Conditions: ME-180 (cervical carcinoma) SIE beta-lactamase reporter, IL-6 stimulated, 5 h; at 17.2 µM (top of the series) unless noted
Method in brief: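 Compound effects on IL-6-induced STAT reporter activity were measured in ME-180 cells. After overnight culture, cells were co-treated with 40 pM IL-6 for 5 hrs before beta-lactamase substrate loading at room temperature.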
% is set by controls: 0 for no effect and ±100 for the full control effect.

Row | SMILES | activity, negative = inhibition
1 | O=C1CCC(=O)N1c1nc2nc(-c3ccccc3)cc(-c3ccccc3)n2n1 | -1.33%
2 | N#CCCN(C(=O)c1ccco1)c1ccccc1 | 9.28%
3 | Cn1c(=O)c2c(nc(Br)n2Cc2ccc3ccccc3c2)n(C)c1=O | -5.3%
4 | Cc1c(NS(=O)(=O)c2cccc3nsnc23)c(=O)n(-c2ccccc2)n1C | 0.737%
5 | Cc1[nH]nc(-c2ccc(O)cc2O)c1Oc1ccccc1 | -21.9%
6 | Nc1nnnn1/N=C/c1cccc(Oc2ccccc2)c1 | 10.9%
7 | O=C(O)C(O)c1ccco1 (stereo not given) | 1.78%
8 | COc1ccccc1-n1c(=O)c2c3c(sc2n2c(SC)nnc12)CCC3 | 14.3%
9 | O=S1(=O)C[C@@H](N2CCOCC2)[C@H](N2CCOCC2)C1 | -4.63%
10 | COC(=O)c1[nH]c(C)c(/C(O)=C2\C(=O)C(=O)N(CCN3CCOCC3)C2c2cccnc2)c1C (stereo not given) | 2.79%
11 | COc1ccc(-n2c(=O)c3c4c(sc3n3c(C)nnc23)CC(C)CC4)cc1 (stereo not given) | 10.9%
12 | Cc1ccc(-c2nnc(OCCN3CCOCC3)c3ccccc23)cc1 | -1.56%
13 | O=C(Nc1ccccc1C(=O)NCCCn1ccnc1)c1ccccc1 | 3.12%
14 | CCn1c(SC(C)C(=O)O)nc2sc3c(c2c1=O)CCC3 (stereo not given) | -5.33%
15 | C=CCOC(=O)C1=C(C)NC(SCC(=O)Nc2ccc(C)c(Cl)c2)=C(C#N)C1c1ccco1 (stereo not given) | 6.22%
16 | O=C(Oc1ccccc1N1C(=O)CCC1=O)c1ccco1 | 1.19%
17 | CC1(C)SC2[C@H](NC(=O)C(NC(=O)N3CCNC3=O)c3ccccc3)C(=O)N2C1C(=O)O (stereo not given in full) | 1.47%
18 | Cc1c(C2Nc3ccccc3NC3=C2C(=O)CC(C)(C)C3)cnn1C (stereo not given) | 14.2%
19 | COc1cccc(N2CCN(C3CC(=O)N(c4cccc(Cl)c4)C3=O)CC2)c1 (stereo not given) | -13.6%
20 | COc1ccc(OC)c(C2C(C#N)=C(N)Oc3cc(C)n(Cc4ccccn4)c(=O)c32)c1 (stereo not given) | -2.84%

Row | SMILES | activity, negative = inhibition
21 | COC(=O)c1[nH]c2cc(OC)ccc2c1NC(=O)CN1CCC(C(N)=O)CC1 | 0.718%
22 | CCCC(=O)Nn1cnc2c(c1=O)C1(CCCC1)Cc1ccccc1-2 | -0.176%
23 | COc1ccc(Cn2c(CCCO)nc3ccccc32)cc1OC | -4.44%
24 | CCOC(=O)Cc1nnc(Nc2cccc(O)c2)c2ccccc12 | -17.1%
25 | COc1ccc(C2=Nn3c(nnc3-c3cccnc3)SC2)cc1OC | -17.6%
26 | CCOc1ccc(C2=Nn3c(nnc3-c3cccnc3)SC2)cc1 | -4.46%
27 | Cc1ccc(C2/C(=C(/O)c3cnn(-c4ccccc4)c3C)C(=O)C(=O)N2CCN2CCOCC2)o1 (stereo not given) | -14.9%
28 | Cc1nn(C)cc1/C=N/O | 4.83%
29 | CCSc1nc(N)c2c3c(sc2n1)CCC3 | -3.03%
30 | COn1c(SC2CCCCC2)nc2ccccc2c1=O | -9.6%
31 | Cc1nn(CC(=O)N2CCOCC2)c(=O)c2ccccc12 | 1.28%
32 | CC1(C)CC(=O)C2=C(C1)OC(N)=C(C#N)C2C1C=CCCC1 (stereo not given) | -5.68%
33 | CCOC(=O)c1cc2c(=O)n3ccccc3nc2n(Cc2ccccc2Cl)c1=N | 2.43%
34 | CCn1cc(/C=N/O)c(C)n1 | 14%
35 | CCCNC1=C(C)C(=O)CC1 | 0.709%
36 | CCOC(=O)CC(=O)CSc1[nH]c(=O)cc(C)c1C#N | 13.5%
37 | Cc1[nH]nc2c1C(CCc1ccccc1)C(C#N)=C(N)O2 (stereo not given) | -1.82%
38 | O=C(O)C1CC(=O)N(Cc2cccs2)C1 (stereo not given) | 7.75%
39 | COc1ccc(C(=O)c2ccc(N3CCOCC3)cc2)c(OC)c1 | 1.25%
40 | O=c1cc(NCc2ccccc2)nc2n1CCCS2 | -19.7%
